Measured values taken from ChEMBL document CHEMBL3988442, “University of Dundee, Small-Polar-MMV Screening Library” (2021).
About 13,000 (27%) of roughly 48,000 compounds showed an effect of 50% or more. The list shows a part of the results.

tested on: Wolbachia pipientis; assay: Anti-Wolbachia Cell-Based Screen; format: functional; parameters: scale not given: in the data most compounds retested in dose-response had high values; details: 5 µM

Row | SMILES | Percent Effect [%]
1 | O=C(CNC(=O)Nc1cccc(-c2nccs2)c1)NCCO | -9.757
2 | COc1cc(CCC(=O)N2CCC(c3cnccn3)CC2)on1 | 147.9
3 | CC(C)c1nccn1C1CCCN(C(=O)c2cnn(C)c2C2CC2)C1 (centres undefined) | -1.568
4 | O=C(Cc1ccccc1F)NCC1CCN(CCN2CCOCC2)C1 (centres undefined) | 8.19
5 | CC1=Nc2c(c(=O)[nH]n2C2CCCC2)C(c2cccc(O)c2)S1 (centres undefined) | 4.051
6 | Cc1cnn(CC2CCCCN2C(=O)c2ccc3[nH]c(=O)[nH]c3c2)c1 (centres undefined) | 108.3
7 | CCC(=O)N1CCC(c2nc(O)c3c(n2)CN(C2CCCCC2)CC3)C1 (centres undefined) | 94.52
8 | CC(c1ccccc1Cl)N1CCN(C(=O)c2ccc(=O)[nH]c2)CC1 (centres undefined) | -13
9 | CCCc1ccc(C(C)Nc2ncnc3c2CCNC3)cc1 (centres undefined) | -93.4
10 | Cc1nc(C2CCCN(C(=O)CN3CCCC3=O)C2)sc1C (centres undefined) | -7.822
11 | CCc1cc(-c2ccnc3c2ccn3C)nc(N2CCOCC2)n1 | 67.54
12 | Cc1cc(CN(Cc2ccccc2)C(C)CN2CCOCC2)no1 (centres undefined) | -1.705
13 | Cc1noc([C@H]2CC[C@@H]3[C@@H](CCN3S(C)(=O)=O)O2)n1 | 5.645
14 | Cc1n[nH]c(C2CN(C(=O)c3cc(C)sc3C)CCO2)n1 (centres undefined) | -9.628
15 | Cc1nc(CCCNC(=O)c2cc(F)ccc2O)n[nH]1 | 85.21
16 | CNC(=O)CS(=O)(=O)C1CCN(S(=O)(=O)c2ccccc2Cl)CC1 | 17.8
17 | CN1CCN(C2CCN(Cc3nnc(C(C)(C)C)o3)CC2)C1=O | 116.2
18 | O=C(CC1CC1)NCc1cn2c(n1)CN(Cc1cccc(F)c1)CC2.O=C(O)C(F)(F)F | 2.246
19 | Cc1nc(C2CCCN2CC(=O)NCCOc2ccccc2)no1 (centres undefined) | 3.183
20 | COCc1cc(CNC(=O)c2c(C)c(C)cc(C)c2C)n[nH]1 | -1.645
21 | O=S(=O)(c1ccc(F)cc1)N1CCOC[C@H](Oc2cnccn2)C1 | -9.472
22 | Cc1cn[nH]c1C1CCCN1Cc1ccc(F)c(F)c1 (centres undefined) | 102.9
23 | COc1ccccc1C(=O)N1CCCC1Cn1cc(C)cn1 (centres undefined) | -4.126
24 | Cc1noc(C)c1CCN1CCCC1c1nc2cc(F)ccc2[nH]1 (centres undefined) | -25.67
25 | CC(=O)N1CCN(c2cc(-n3cnc(C)c3C)nc(C)n2)CC1 | -7.107
26 | CC1N(c2cnn(C)c2)C(=O)COC12CCN(c1ncccn1)CC2.O=C(O)C(F)(F)F (centres undefined) | 116.4

Row | SMILES | Percent Effect [%]
27 | O=C(CSCCN1CCOCC1)N1CCc2ccccc2C1 | 125
28 | CCOCC(=O)N1CCC(c2nc(-c3cccnn3)no2)CC1 | -10.28
29 | NC(=O)C1CCCN(Cc2ccc(C(=O)Nc3cnns3)cc2)C1 (centres undefined) | 103.7
30 | Cc1ccccc1C(=O)NC[C@@H]1CCN(C(=O)c2cccn2C)C[C@H]1O | 2.167
31 | CCNC(=O)NC(=O)CNC(C)(CC)c1nc(C)cs1 (centres undefined) | 6.164
32 | CN(CC1(CO)CCCC1)C(=O)c1cc(COc2ccccc2F)[nH]n1 | 101.7
33 | Cc1cc(CN2CCC(c3ccnn3CCO)CC2)no1 | -5.622
34 | O=C(O)C(F)(F)F.c1coc(COCc2ncn3c2CN(Cc2cccs2)CCC3)c1 | 7.487
35 | Cc1cc(CN2C[C@@H](C)[C@@]3(CCN(C)C3=O)C2)oc1C.O=C(O)C(F)(F)F | 2.821
36 | CC(C)C1CN(C(=O)c2cc(=O)[nH]c(=O)[nH]2)CCC(=O)N1CC1CC1 (centres undefined) | 7.498
37 | c1ccc(CN2CCC3(CC2)Nc2ccccc2CO3)cc1 | 107.9
38 | C1CCCN(c2nc(C3CC3)ns2)CC1 | 16.93
39 | CSc1ccc2c(C)cc(N[C@@H](C)CO)nc2c1 | -9.02
40 | CN(Cc1ncc[nH]1)CC1CCOc2ccccc2C1 (centres undefined) | 5.15
41 | FC(F)(F)Cn1nnnc1SCCN1CCCCC1 | -6.458
42 | O=C(CSc1ccc2c(c1)OCCO2)NS(=O)(=O)C1CCCCC1 | -3.835
43 | Cc1cccc(CN2CC3(CCN(Cc4ccco4)CC3)OCC2=O)n1.O=C(O)C(F)(F)F.O=C(O)C(F)(F)F | 121.1
44 | COCc1noc(C2(c3ccc(Cl)cc3)CCOCC2)n1 | 0.3658
45 | O=C(CN1CCCC(Cn2cncn2)C1)NCc1ccco1 (centres undefined) | 1.739
46 | COc1cc(N2C[C@@H]3COC[C@@H](Cc4nnc(C)o4)[C@@H]3C2)ncn1 | 80.24
47 | CCOCC(O)CNc1cncc(Br)c1 (centres undefined) | -4.889
48 | O=C(c1cnccn1)N1C[C@@H]2[C@@H](C1)OCC(=O)N2CC1CCCC1 | -6.759
49 | COCC(=O)N1CCC2(CC1)CC(=O)N(Cc1ccc(Cl)cc1)C2 | -7.837
50 | CNC(=O)c1cc2c(nc1NCC(C)C)CCN(S(=O)(=O)N(C)C)CC2 | -14.23
51 | CN(C)S(=O)(=O)N1CC[C@]2(O)CCN(c3cc(C#N)ccn3)C[C@@H]2C1 | -4.757
52 | Cc1cccc(-c2noc(C)c2C(=O)NC2CCCOC2)c1.O=C(O)CC(O)(CC(=O)O)C(=O)O (centres undefined) | 154

Row | SMILES | Percent Effect [%]
53 | Cc1ccc(NC(=O)CS(=O)(=O)NC2CCC(C)CC2)nc1 (centres undefined) | 0.19
54 | CC(C)c1noc(C(C)S(=O)(=O)Cc2nc(C3CC3)no2)n1 (centres undefined) | 8.57
55 | CC1CN(C(=O)c2ccn(-c3cccc(Cl)c3)n2)CCO1 (centres undefined) | 3.639
56 | Cc1ccc(C(=O)N2C[C@@H]3CCN(c4cccnc4)C[C@@H]3C2)cn1.O=C(O)C(F)(F)F | 4.1
57 | CCc1nc(C(=O)N2CCN(Cc3ccc(Cl)cc3)CC2)c[nH]1 | 7.187
58 | Cc1noc(C2CCC3(CCN(C(=O)c4ccncn4)CC3)O2)n1 (centres undefined) | 97.14
59 | O=C(CN(Cc1cccs1)C1CCS(=O)(=O)C1)NCC1CCCCC1 (centres undefined) | 2.941
60 | NS(=O)(=O)CCNC(=O)c1nnn(-c2ccc(F)cc2)c1C1CC1 | 1.057
61 | CCN(CCn1cccn1)C(=O)CN1C(=O)OC[C@@H]1c1ccccc1 | -1.306
62 | COc1ccc(-c2cc(C3CCCNC3)ccn2)cc1.Cl (centres undefined) | 198.3
63 | O=C(NCCOc1ccc2c(c1)OCO2)C1CC(=O)N(C2CC2)C1 (centres undefined) | 106.6
64 | Cc1ccc(C(=O)N2CCC3(CC2)NC(=O)CC3c2ccccc2)cn1.O=C(O)C(F)(F)F (centres undefined) | 15.96
65 | Cc1cc(-c2nn(C)c(Cl)c2CN2Cc3ccccc3C(O)C2)no1 (centres undefined) | 9.326
66 | CC(C)[C@@H]1CN(c2ccc(C(F)(F)F)cn2)C[C@H]1NS(C)(=O)=O | -16.11
67 | Cc1oncc1C(=O)N1CC[C@H]2[C@H](CO[C@@H]2CNS(C)(=O)=O)C1 | -5.011
68 | O=C1CCCN1c1cccc(CNCc2cc(F)ccc2F)c1 | -5.013
69 | CN1CCN(c2cc(CNC(=O)c3ccc(=O)[nH]n3)ccn2)CC1 | 7.081
70 | CC(C)Nc1cccc(C(=O)NCC(O)c2cccc(F)c2)c1 (centres undefined) | -13.04
71 | CCn1ccc(NC(=O)CN2C(=O)CC(C)(C)c3ccccc32)n1 | 127.7
72 | CN(C)CCN1C[C@@H]2CN(C(=O)c3ccsc3)C[C@@H]2C1=O.O=C(O)C(F)(F)F | -6.945
73 | Cc1ccc(C(CNCc2c[nH]nc2C)N(C)C)cc1.Cl (centres undefined) | -30.61
74 | CN(C)C(=O)[C@H]1C[C@@H]2CCN(C3CCOCC3)C[C@@H]2O1.O=C(O)C(F)(F)F | 90.19
75 | CCN(CC)C(=O)c1nnc2ccc(N3CCOCC3)cc2n1 | -10.33
76 | Cc1cnc(C(=O)N2CCCn3c(nc(CN(C)C)cc3=O)C2)cn1.O=C(O)C(F)(F)F | -7.099
77 | CC(C)N(C)Cc1nnc2n1CCN(S(=O)(=O)C1CC1)CC2.O=C(O)C(F)(F)F | -7.825
78 | CCc1c(C)nc2ccccc2c1N1CCC(O)CC1 | 26.44

Row | SMILES | Percent Effect [%]
79 | CC(C)NC(=O)Nc1ccc(CNCc2ccc(OC(F)F)cc2)cc1 | 126.1
80 | CCN1C[C@H]2C3(CCN(S(C)(=O)=O)CC3)CC[C@@]2(C(=O)N(C)C)C1.O=C(O)C(F)(F)F | -24.55
81 | Cc1cc(C(=O)N2C[C@@H]3COC[C@]3(c3nnc(C(C)C)o3)C2)on1 | 3.18
82 | CN(C)c1nc(NCc2ccccc2Cn2cccn2)ncc1F | 5.014
83 | CNC(=O)Cc1noc(Cc2cccc(Cl)c2)n1 | 10.38
84 | COc1ccc(C)cc1-n1cnnc1CC1CCNCC1 | 5.267
85 | Cc1ccc(CC(=O)N2CC[C@@H]3NC(=O)CC[C@@H]32)cc1 | -5.727
86 | COc1ccc(CN2CC[C@@H]3[C@H]2CCC(=O)N3c2cnn(C)c2)cc1.O=C(O)C(F)(F)F | 83.34
87 | COc1c(C2CCCN2C(=O)CCNc2ncccn2)c(C)nn1C (centres undefined) | 119.8
88 | Cc1nnc2n1CCN(C(C)c1nnc(-c3cccs3)o1)C2 (centres undefined) | 4.366
89 | O=C(Nc1cccn(Cc2ccccc2)c1=O)c1ccncc1F | -8.682
90 | Cc1csc(CN2CCC3(CC2)COC(COc2ccccn2)C3)n1 (centres undefined) | 106.5
91 | CCN(CC)S(=O)(=O)N(CC)Cc1ccc2c(c1)OCCO2 | 92.18
92 | COCC1Cn2nnc(-c3cnn(C)c3)c2CN1Cc1ccc(C)s1.O=C(O)C(F)(F)F (centres undefined) | -9.357
93 | O=C(CNc1cc(F)ccc1OCC1CCCO1)N1CCOCC1 (centres undefined) | 97.1
94 | CN(Cc1ccccc1OC(F)(F)F)C(=O)C1CC1 | 0.731
95 | Cc1cnc(C(=O)NCC2Cc3ccccc3O2)cn1 (centres undefined) | -10.72
96 | COc1cc(C2(C(=O)NC3CCN(CC4CC4)CC3)CC2)ccc1C | 28.82
97 | CCOc1ccc(C#N)cc1NC(=O)N1CCC(N2CCCC2)C1 (centres undefined) | -9.106
98 | CN(C)S(=O)(=O)c1ccc(CN2CCC(c3ccccc3)C2)o1 (centres undefined) | -9.641
99 | CCc1ccc(NC(=O)CCN2CC(n3nc(C)cc3C)C2)cc1 | 87.75
100 | Cc1ccc(C(=O)NCCCS(C)(=O)=O)c(=O)[nH]1 | 0.8619
101 | CCOc1ccc(N2CCC(C(O)c3ccccc3)CC2)nn1 (centres undefined) | -5.535
102 | COc1ccccc1C(=O)NC[C@H]1COCc2nc3c(C)cccc3n21 | -7.945
103 | Cc1cccc(C(=O)N2CCCCC2c2nc(C)cs2)n1 (centres undefined) | 80.1
104 | COc1ccc(C(C)N2CCC(CNC(C)=O)CC2)cc1Cl (centres undefined) | 4.452
